Measurements as given in PubChem BioAssay (EPA / NIEHS).
Active and inactive are the calls of the source. Rule for the calls: active = hit-call score of the fitted dose curve at least 0.9, where 1 is the maximum; inactive = score below 0.9.

target: Hypoxia-inducible factor 1-alpha (Homo sapiens) (UniProt Q16665); experiment: ATG_HIF1a_CIS: Attagene CIS-FACTORIAL HepG2 Assay for human Hypoxia Inducible Factor 1 (HIF1A) (AID 2282951); details: HepG2 Attagene cis-factorial HIF1a reporter transcription; actives raise or lower the signal
Procedure, shortened: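 Measures endogenous transcription-factor activity through cis-regulated reporter mRNA in HepG2. Cells dosed 24 h; transcripts quantified by RT-PCR with 6-FAM-labelled products separated by capillary electrophoresis; DMSO serves as negative control.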

Chain of Hypoxia-inducible factor 1-alpha (Homo sapiens) (Q16665 whole entry, looked up): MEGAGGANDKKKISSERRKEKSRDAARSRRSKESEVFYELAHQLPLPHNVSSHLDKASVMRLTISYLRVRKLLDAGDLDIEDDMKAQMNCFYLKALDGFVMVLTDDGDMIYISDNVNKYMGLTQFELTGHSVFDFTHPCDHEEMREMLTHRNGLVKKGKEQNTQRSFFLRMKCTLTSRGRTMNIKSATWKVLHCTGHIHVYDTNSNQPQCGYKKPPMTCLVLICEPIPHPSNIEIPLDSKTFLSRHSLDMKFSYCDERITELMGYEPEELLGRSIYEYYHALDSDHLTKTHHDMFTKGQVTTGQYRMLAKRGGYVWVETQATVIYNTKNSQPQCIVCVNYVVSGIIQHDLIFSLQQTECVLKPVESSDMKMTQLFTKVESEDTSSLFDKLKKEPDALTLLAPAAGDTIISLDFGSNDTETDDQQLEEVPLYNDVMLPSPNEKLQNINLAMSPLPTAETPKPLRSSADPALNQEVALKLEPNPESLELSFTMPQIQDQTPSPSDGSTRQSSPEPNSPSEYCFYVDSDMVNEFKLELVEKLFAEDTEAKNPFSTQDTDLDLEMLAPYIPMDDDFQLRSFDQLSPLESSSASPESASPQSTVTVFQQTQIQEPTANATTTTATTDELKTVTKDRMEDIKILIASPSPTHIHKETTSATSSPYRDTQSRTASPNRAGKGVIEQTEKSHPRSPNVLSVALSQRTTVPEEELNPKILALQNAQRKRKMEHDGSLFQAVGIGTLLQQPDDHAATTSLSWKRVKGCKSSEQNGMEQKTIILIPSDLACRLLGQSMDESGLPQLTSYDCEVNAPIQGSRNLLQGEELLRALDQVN

Row | Structure (SMILES) | outcome
1 | CCOP(=O)(SC(C)CC)N1CCSC1=O (stereo not drawn) | inactive
2 | CC(=NC#N)N(C)Cc1ccc(Cl)nc1 | inactive
3 | CCc1cccc(C)c1N(C(=O)CCl)C(C)COC (stereo not drawn) | inactive
4 | COc1cc(OC)nc(Sc2cccc(Cl)c2C(=O)O)n1 | inactive
5 | CC1=NNC(=O)N(/N=C/c2cccnc2)C1 | inactive
6 | CC(C1CC1)C(O)(Cn1cncn1)c1ccc(Cl)cc1 (stereo not drawn) | inactive
7 | C#CC(C)(C)NC(=O)c1cc(Cl)cc(Cl)c1 | inactive
8 | CCOP(=S)(OCC)SCCSCC | inactive
9 | CCOP(=S)(Oc1cnc(C(C)(C)C)nc1)OC(C)C (stereo not drawn) | inactive
10 | CCCOc1nn(C(=O)NS(=O)(=O)c2ccccc2C(=O)OC)c(=O)n1C | inactive
11 | CC[C@H](C)[C@H]1O[C@]2(C=C[C@@H]1C)C[C@@H]1C[C@@H](C/C=C(\C)[C@@H](O[C@H]3C[C@H](OC)[C@@H](O[C@H]4C[C@H](OC)[C@@H](NC)[C@H](C)O4)[C@H](C)O3)[C@@H](C)/C=C/C=C3\CO[C@@H]4[C@H](O)C(C)=C[C@@H](C(=O)O1)[C@]34O)O2 | inactive
12 | CN(C)NC(=O)CCC(=O)O | inactive
13 | Cc1nn(-c2cc(NS(C)(=O)=O)c(Cl)cc2Cl)c(=O)n1C(F)F | inactive
